ALDH1A1 block: qHTS Assay for Inhibitors of Aldehyde Dehydrogenase 1 (ALDH1A1). Aldehyde dehydrogenase 1A1 (Homo sapiens), P00352. Purified ALDH1A1, NADH fluorescence, propionaldehyde substrate. Potency, µM (doses to about 75.3 µM), for the others: at the highest dose activity, negative = inhibition, actives largely listed as inhibitors. 220,000 compounds, 7.3% hits;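 note: potency is the fitted concentration of half-maximal effect; plate controls were no enzyme wells and a reference inhibitor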
Target sequence (P00352 whole entry, looked up): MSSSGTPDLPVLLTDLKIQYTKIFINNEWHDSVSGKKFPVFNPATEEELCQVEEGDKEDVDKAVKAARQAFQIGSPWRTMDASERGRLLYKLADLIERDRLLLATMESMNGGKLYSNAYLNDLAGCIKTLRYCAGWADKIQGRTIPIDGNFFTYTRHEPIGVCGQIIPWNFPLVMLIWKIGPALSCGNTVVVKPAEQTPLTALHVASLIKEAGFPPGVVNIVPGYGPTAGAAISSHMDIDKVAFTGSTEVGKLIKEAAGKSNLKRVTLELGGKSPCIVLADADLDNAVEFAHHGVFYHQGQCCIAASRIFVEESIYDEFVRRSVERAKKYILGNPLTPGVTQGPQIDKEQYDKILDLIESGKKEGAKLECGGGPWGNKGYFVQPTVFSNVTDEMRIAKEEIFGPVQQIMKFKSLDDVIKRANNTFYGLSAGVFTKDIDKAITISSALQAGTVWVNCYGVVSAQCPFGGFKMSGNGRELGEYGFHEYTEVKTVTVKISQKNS
PNC assembly inh: High Content Assay for Compounds that inhibit the Assembly of the Perinucleolar Compartment; AID 2417, 2010; PC3M PTB-GFP, PNC prevalence imaging, 16 h; stronger effect = lower value; activity change (PNC), negative = inhibition, % at 10 µM; 140,000 compounds, 3.1% hits;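 active = readout at or below -70, meaning at least 70% loss of cells showing the perinucleolar compartment, a nuclear body marking cancer cells; inconclusive = readout between -30 and a set limit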;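 note: plate controls were DMSO wells for no effect and camptothecin positive control wells for full effect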
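Compounds are pinned in duplicate onto adhered PC3M cells stably expressing GFP-tagged PTB and incubated 16 h at 37 C. Cells are then fixed, nuclei stained with Hoechst, and PNC-positive cells counted.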
HPGD block: qHTS Assay for Inhibitors of HPGD (15-Hydroxyprostaglandin Dehydrogenase). purified HPGD, NADH fluorescence kinetic, PGE2 substrate. Potency, µM, without a hit: at the top dose activity change, negative = inhibition, hits mostly inhibitors. 150,000 compounds, 4.3% hits. AID 894, 2007; note: potency is the fitted concentration of half-maximal effect
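20 nM HPGD preincubated 15 min at room temperature with compound in 50 mM Tris-HCl pH 8, 0.01% Tween 20. Started with 1 mM NAD+ and 30 uM prostaglandin E2; NADH fluorescence (360/450 nm) read 5 times over 30-s intervals, last minus first.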
Active calls of the source: *; ? = inconclusive; . = no result given; [ ] = another dose, or the depositor's remark. A selection: hits, their analogues and other compounds. The true share with any hit is near 11%. Unless noted, calls come from the whole dose curve; as a rule, active = well fitted inhibition curve with a large enough effect (not every such curve was filed as active); inconclusive = small, poorly fitted or top-dose-only effect, or another doubt; inactive = no such curve, though single readings can be large or run the other way. Unless noted, % is set by controls: 0 for no effect and ±100 for the full control effect.

SMILES	ALDH1A1 block	PNC assembly inh	HPGD block
Clc1ccc(-c2nc3sccn3c2/C=N/OCc2ccc(Cl)c(Cl)c2)cc1	6%	.	.
CNc1c(N)c(=O)oc2ccccc12	-23%	.	.
COc1ccc(NC(=O)C(=S)N2CCCC2)cc1	5%	.	.
Cc1ccccc1S(=O)(=O)/N=C(/c1ccccc1)N1CCOCC1	2%	.	.
COc1ccc(Oc2ncc3nc(-c4ccc(OC)cc4)c(=O)n(Cc4cccs4)c3n2)cc1	?	.	-5%
CC(C)(C)NC(=O)C(c1c[nH]c2ccccc12)N(C(=O)Cn1nnc(-c2ccc(F)cc2)n1)c1cccc(O)c1 (configuration not stated)	2%	-22	-10%
CC1CCCC(NC(=O)COC(=O)Cc2ccsc2)C1C (configuration not stated)	-7%	-19	-8%
O=C1S/C(=C\c2ccccn2)C(=O)N1Cc1ccccc1F	?	-23	4%
CCN(CC)C(=O)CSCc1cnn(-c2ccccc2)c1-n1cccc1	28µM*	?	-12%
Cc1ccc(Nc2nc(-c3sc(NC(=O)c4ccc([N+](=O)[O-])cc4)nc3C)cs2)cc1	?	64	-12%
Cc1ccc(S(=O)(=O)CCC(=O)O)cc1C	8.9µM*	-27	-2%
COc1ccc(-c2coc3cc(O)ccc3c2=O)c(O)c1O	8.9µM*	.	7.1µM*
CCOc1ccc(NC(=S)Nc2ccc(OCC)cc2)cc1	4%	.	.
COc1ccc(CNc2ccnc(-c3ccccc3C(F)(F)F)n2)c(OC)c1	-1%	.	-12%
CCOc1ccc(-c2cc(C(=O)N3CCN(C)CC3)c3ccccc3n2)cc1	?	23	?
CN1C(N)=NC(=O)/C1=C/c1ccccc1F	19%	.	.
Cc1ccc(S(=O)(=O)NC(C)(C)CSc2nncn2N)cc1	-8%	-19	-7%
CSCC(=O)N1CCCC(CNC(=O)c2ccc(-c3ccccc3)cc2)C1 (configuration not stated)	4µM*	.	.
C[C@@H](O)CCC[C@H](O)/C=C/[C@@H]1[C@@H](C/C=C\CCCC(=O)O)[C@@H](O)C[C@H]1O	-3%	.	-3%
COc1cnc(SCc2c(Cl)cccc2Cl)nc1Cl	?	13	-25%
O=[N+]([O-])c1ccc(N2N=C(c3ccco3)CC2c2ccccc2)cc1 (configuration not stated)	10µM*	91	-19%
COc1ccccc1/C=C/C(=O)OCCN1CCOCC1	?	-87*	?
CCOP(=O)(OCC)C(NC(=O)Nc1ccc(Cl)cc1)C(=O)N(CC)CC (configuration not stated)	2%	?	-2%
COc1cccc(-c2nnc(SCC(=O)N3CCCc4ccccc43)o2)c1	7.9µM*	?	28µM*
COC(=O)CC1c2ccccc2C=C(C2CC2)N1C(=O)OC (configuration not stated)	1%	.	-3%
SMILES	ALDH1A1 block	PNC assembly inh	HPGD block
COc1cc(OC)c(C2C(C#N)=C(N)Oc3cc(C)n(CCCN4CCOCC4)c(=O)c32)cc1OC (configuration not stated)	?	28	-10%
O=C(O)[C@@H]1[C@@H](C(=O)O)[C@@]23CCCC2=C2CC[C@@]3(C(=O)O)[C@@]3(C(=O)O)C[C@@]213	3%[13.5 µM]	.	-8%
Fc1ccc(CNc2nc(-c3ccco3)cc(C(F)(F)F)n2)cc1	?	-29	?
CSc1ccc(/C=N/NC(=O)c2ccccc2Cl)cc1	-7%	.	.
CN1CCN(CCCN)CC1	16%[13.5 µM]	.	2%
COc1cccc(C2SCC(=O)N2c2ccc(C)cc2)c1OC (configuration not stated)	14µM*	?	-6%
COC(=O)c1ccc2c(c1)S(=O)(=O)NC(=NCc1ccco1)S2	-13%	18	14µM*
CCOC(=O)N1CCN(CC(=O)Nc2cc(OC)c(OC)cc2C#N)CC1	15%	.	.
O=C1CC(c2ccccc2Cl)=NN(c2ncnc3ccccc23)C1=O	0.63µM*	.	.
CC(C)(C)C(=O)Nc1cccc(-c2cc(-c3c(Cl)cccc3Cl)no2)c1	-10%	.	.
O=c1cc(-c2ccccc2Cl)oc2ccc([N+](=O)[O-])c(O)c12	14%	43	11µM*
Cc1cc(C)c2sc(C)[n+](CCCS(=O)(=O)[O-])c2c1	1%	.	.
COc1cc(/C=C2/C(=O)N=C(N)N2C)cc(OC)c1OC	?	31	16µM*
O=C(O)CNc1nc(-c2ccccc2)c2cc([N+](=O)[O-])ccc2n1	18µM*	13	-21%
CCCn1c(=S)[nH]c2cc(C(=O)NCC3CCCO3)ccc2c1=O (configuration not stated)	4%	58	-16%
CCOC(=O)c1c(NC(=O)c2cc(-c3ccc(Cl)s3)nc3ccccc23)sc(C(N)=O)c1C	7%	-21	-6%
COc1ccc(-c2ccc(C#N)c(OC(=O)c3c(Cl)cccc3Cl)n2)cc1	?	-11	?
O=C(O)CCCCn1ccc(=O)[nH]c1=O	7%[13.5 µM]	.	-6%
O=C(NC(=S)Nc1ccc(S(=O)(=O)N2CCCCCC2)cc1)c1cccs1	13µM*	?	-15%
Cn1c2c(c(=O)n(C)c1=O)CN(CCCN1CCOCC1)CN2	-1%	-84*	-1%
CC(C)c1ccc(/C=N/NC(=O)c2c(Cl)cnn2C)cc1	5%	-4	-6%
O=C(NCc1ccccc1)c1cccc(OCC(=O)N2CCN(C(=O)c3ccco3)CC2)c1	16µM*	40	-4%
COc1ccccc1NC(=O)C/C(C)=N/NC(=O)COc1c(Br)cc(Br)cc1OC	7.9µM*	.	.
S=C(NC1CCCCC1)NN(c1ccccc1)c1ccccc1	-5%	41	0%
Clc1cccc(-c2nnc3n2CCCCC3)c1	3%	.	.
SMILES	ALDH1A1 block	PNC assembly inh	HPGD block
Cc1nnc(C)n1/N=C/c1cccn1C	-2%	18	4%
CCCCCCCCCCC/C=C\C(C)(C)/C=C\CCCC(=O)O	-12%	.	-4%
COC(=O)c1sccc1NC(=O)c1c(-c2ccccc2)noc1C	8.9µM*	-10	-18%
Cc1cc(C)cc(NC(=O)Nc2ccc(Cl)cn2)c1	2%	.	.
COCCCn1c(SCC(=O)NCc2ccccc2)nc2ccccc2c1=O	4%	-100*	-24%
C=CCNc1nc(-c2ccc(Cl)cc2)cs1	5%	49	-16%
CC/C(=N\NC(C)=O)c1ccc(OC(F)F)cc1	4%	.	.
Cc1cc(=O)[nH]c(N/N=C/C=C/c2ccccc2)n1	-3%	.	.
NC(=O)COC(=O)CCSc1ccc(Cl)cc1	15%	.	.
CCCNC1=C(N(C(C)=O)c2cccc(F)c2)C(=O)c2ccccc2C1=O	18%	-90*	-4%
COc1ccc(-c2c(N)nnc3c2[nH]c2ccccc23)cc1OC	-7%	13	.
O=C1NC2(O)C(=O)c3ccccc3C2(O)N1 (configuration not stated)	4%	.	.
CN1C(=O)C(O)(CC(=O)/C=C/c2ccco2)c2cc(Br)ccc21 (configuration not stated)	24µM*	.	.
CCn1c(SCC(=O)Nc2ccc(Cl)cc2)nc2nc3c(cc2c1=O)CCCC3	?	26	-10%

Assay outcomes deposited in PubChem BioAssay by National Center for Advancing Translational Sciences (NCATS).
